Reference: publication doi:10.1101/2024.03.05.583629

Target: pT7_6His-AlfaTag-HOXD13 (human, UniProt P35453 263-343)
Experiment: PADIT-seq
Details: dsDNA, one strand shown

Sequence of pT7_6His-AlfaTag-HOXD13 (P35453 263-343): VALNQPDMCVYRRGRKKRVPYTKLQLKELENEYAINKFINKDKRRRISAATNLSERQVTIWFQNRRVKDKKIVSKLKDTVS

Sequence | binding signal
CTCGAGGATATCAAGATCTGGCCTCGGCATTTTAAGGGGAACCTCTAGCTAGCCGACTCACTATAGGGATAATCGCCCTGAGCAAAGACC | 1.95 ± 0.0802 log2FC
CTCGAGGATATCAAGATCTGGCCTCGGCATGCTAAAAGGAACCTCTAGCTAGCCGACTCACTATAGGGATAATCGCCCTGAGCAAAGACC | 0.0523 ± 0.0889 log2FC
CTCGAGGATATCAAGATCTGGCCTCGGCGTTTTAGAAGGAACCTCTAGCTAGCCGACTCACTATAGGGATAATCGCCCTGAGCAAAGACC | 0.37 ± 0.103 log2FC
CTCGAGGATATCAAGATCTGGCCTCGGCGTTTTATGGGGAACCTCTAGCTAGCCGACTCACTATAGGGATAATCGCCCTGAGCAAAGACC | 3.21 ± 0.0773 log2FC
CTCGAGGATATCAAGATCTGGCCTCGGCGTACTAAAAGGAACCTCTAGCTAGCCGACTCACTATAGGGATAATCGCCCTGAGCAAAGACC | 0.47 ± 0.0814 log2FC
CTCGAGGATATCAAGATCTGGCCTCGGCCTTATAAAAGGAACCTCTAGCTAGCCGACTCACTATAGGGATAATCGCCCTGAGCAAAGACC | 2.88 ± 0.0949 log2FC
CTCGAGGATATCAAGATCTGGCCTCGGCAACTGGGCGGGAACCTCTAGCTAGCCGACTCACTATAGGGATAATCGCCCTGAGCAAAGACC | -0.923 ± 0.12 log2FC
CTCGAGGATATCAAGATCTGGCCTCGGCTTTTTAAGTGGAACCTCTAGCTAGCCGACTCACTATAGGGATAATCGCCCTGAGCAAAGACC | 1.17 ± 0.094 log2FC
CTCGAGGATATCAAGATCTGGCCTCGGCCTTTTAATTGGAACCTCTAGCTAGCCGACTCACTATAGGGATAATCGCCCTGAGCAAAGACC | 2.53 ± 0.0779 log2FC
CTCGAGGATATCAAGATCTGGCCTCGGCCTTTTAGTTGGAACCTCTAGCTAGCCGACTCACTATAGGGATAATCGCCCTGAGCAAAGACC | 0.113 ± 0.0927 log2FC
CTCGAGGATATCAAGATCTGGCCTCGGCAAGCTAAAAGGAACCTCTAGCTAGCCGACTCACTATAGGGATAATCGCCCTGAGCAAAGACC | -0.784 ± 0.107 log2FC
CTCGAGGATATCAAGATCTGGCCTCGGCGTTTTAATTGGAACCTCTAGCTAGCCGACTCACTATAGGGATAATCGCCCTGAGCAAAGACC | 2.42 ± 0.0771 log2FC
CTCGAGGATATCAAGATCTGGCCTCGGCTTTTTAGTCGGAACCTCTAGCTAGCCGACTCACTATAGGGATAATCGCCCTGAGCAAAGACC | -0.553 ± 0.126 log2FC
CTCGAGGATATCAAGATCTGGCCTCGGCAACTTAAAAGGAACCTCTAGCTAGCCGACTCACTATAGGGATAATCGCCCTGAGCAAAGACC | 0.617 ± 0.0872 log2FC
CTCGAGGATATCAAGATCTGGCCTCGGCCTTTTACCGGGAACCTCTAGCTAGCCGACTCACTATAGGGATAATCGCCCTGAGCAAAGACC | 0.698 ± 0.0877 log2FC
CTCGAGGATATCAAGATCTGGCCTCGGCATTTTAACAGGAACCTCTAGCTAGCCGACTCACTATAGGGATAATCGCCCTGAGCAAAGACC | 2.07 ± 0.0923 log2FC
CTCGAGGATATCAAGATCTGGCCTCGGCTTTTTAAGGGGAACCTCTAGCTAGCCGACTCACTATAGGGATAATCGCCCTGAGCAAAGACC | 1.83 ± 0.0924 log2FC
CTCGAGGATATCAAGATCTGGCCTCGGCGTATTAAAAGGAACCTCTAGCTAGCCGACTCACTATAGGGATAATCGCCCTGAGCAAAGACC | 2.14 ± 0.0726 log2FC
CTCGAGGATATCAAGATCTGGCCTCGGCAGACTAAAAGGAACCTCTAGCTAGCCGACTCACTATAGGGATAATCGCCCTGAGCAAAGACC | -0.679 ± 0.104 log2FC
CTCGAGGATATCAAGATCTGGCCTCGGCGTTTTACCTGGAACCTCTAGCTAGCCGACTCACTATAGGGATAATCGCCCTGAGCAAAGACC | -0.352 ± 0.118 log2FC
CTCGAGGATATCAAGATCTGGCCTCGGCCTTTTACCAGGAACCTCTAGCTAGCCGACTCACTATAGGGATAATCGCCCTGAGCAAAGACC | 0.296 ± 0.0912 log2FC
CTCGAGGATATCAAGATCTGGCCTCGGCTTGTTAAAAGGAACCTCTAGCTAGCCGACTCACTATAGGGATAATCGCCCTGAGCAAAGACC | 3.01 ± 0.0792 log2FC
CTCGAGGATATCAAGATCTGGCCTCGGCATTTTAGTCGGAACCTCTAGCTAGCCGACTCACTATAGGGATAATCGCCCTGAGCAAAGACC | -0.427 ± 0.127 log2FC
CTCGAGGATATCAAGATCTGGCCTCGGCTCCGTAAAAGGAACCTCTAGCTAGCCGACTCACTATAGGGATAATCGCCCTGAGCAAAGACC | 1.22 ± 0.0847 log2FC
CTCGAGGATATCAAGATCTGGCCTCGGCTGTCCACGCGGAACCTCTAGCTAGCCGACTCACTATAGGGATAATCGCCCTGAGCAAAGACC | -0.737 ± 0.124 log2FC
CTCGAGGATATCAAGATCTGGCCTCGGCGGGCCACGCGGAACCTCTAGCTAGCCGACTCACTATAGGGATAATCGCCCTGAGCAAAGACC | -1.1 ± 0.106 log2FC
